According to PubChem BioAssay (NCI):
The panel holds about 83,000 compounds, 20% with a hit somewhere; the sample as a whole holds those more often.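 The test compound was applied at a single concentration to cells in 96-well plates for 48 hours, and percent growth was recorded.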 A number with no mark means an inactive call. Active and inactive are the calls of the source. The calls were made as follows: active = growth percent below 10; inactive = the rest.

What was measured:
Test in all cases: NCI-60 one-dose screen, 48 h (100 = growth as untreated, 0 = no growth, -100 = all killed)
EKVX NSCLC = details: 10 µM unless noted
SN12C renal = details: 10 µM unless noted
UO-31 renal = details: 10 µM unless noted
TK-10 renal = details: 10 µM unless noted
ACHN renal = details: 10 µM unless noted
CAKI-1 renal = details: 10 µM unless noted
A498 renal = details: 10 µM unless noted
CCRF-CEM leukemia = details: 10 µM unless noted
MOLT-4 leukemia = details: 10 µM unless noted
SR leukemia = details: 10 µM unless noted
RPMI-8226 leukemia = details: 10 µM unless noted
OVCAR-8 ovarian = details: 10 µM unless noted
OVCAR-5 ovarian = details: 10 µM unless noted
OVCAR-4 ovarian = details: 10 µM unless noted
SK-OV-3 ovarian = details: 10 µM unless noted
IGROV1 ovarian = details: 10 µM unless noted
OVCAR-3 ovarian = details: 10 µM unless noted
HS 578T breast = details: 10 µM
NCI/ADR-RES ovarian = details: 10 µM unless noted
SK-MEL-2 melanoma = details: 10 µM

Compound	growth (EKVX NSCLC)	growth (SN12C renal)	growth (UO-31 renal)	growth (TK-10 renal)	growth (ACHN renal)	growth (CAKI-1 renal)	growth (A498 renal)	growth (CCRF-CEM leukemia)	growth (MOLT-4 leukemia)	growth (SR leukemia)	growth (RPMI-8226 leukemia)	growth (OVCAR-8 ovarian)	growth (OVCAR-5 ovarian)	growth (OVCAR-4 ovarian)	growth (SK-OV-3 ovarian)	growth (IGROV1 ovarian)	growth (OVCAR-3 ovarian)	growth (HS 578T breast)	growth (NCI/ADR-RES ovarian)	growth (SK-MEL-2 melanoma)
COc1cc2nc(Nc3cccc(Cl)c3)nc(N)c2cc1OC	111%	79.3%	75.3%	91.9%	95.8%	146%	63.5%	-81.3% (active)	53.7%	67.4%	35.7%	87.4%	111%	72.7%	114%	64.5%	89.2%	109%	74.1%	–
CSc1nc2ncncc2[nH]1	91.2%	91.4%	90.7%	102%	104%	621%	78.2%	97.7%	95%	95.2%	201%	104%	93.9%	102%	113%	76.1%	109%	74.8%	106%	–
COC(=O)[C@@H](NC(=O)[C@@H](OC)[C@@H]1Cc2cc3cc(OC4CC(OC5CC(O)C(O)C(C)O5)C(O)C(C)O4)c(C)c(O)c3c(O)c2C(=O)[C@H]1OC1CC(OC2CC(OC3CC(C)(O)C(O)C(C)O3)C(O)C(C)O2)C(O)C(C)O1)C(C)C (stereo partly specified)	25.3%	13.2%	7.39% (active)	21.7%	0.317% (active)	20%	-83.2% (active)	7.92% (active)	1.35% (active)	-8.16% (active)	-1.18% (active)	12.6%	2.67% (active)	13.4%	20.4%	32.3%	15.3%	-13.9% (active)	69.6%	–
CN1CCN(CCCOc2cccc3nc(Nc4ccc(Cl)c(C(F)(F)F)c4)ccc23)CC1	44.5%	28.3%	28.6%	-66.5% (active)	-69.3% (active)	48.9%	30.8%	-24.7% (active)	-57.6% (active)	-33.3% (active)	10.6%	13.9%	17.9%	42.1%	52.5%	55.4%	-4.07% (active)	32.6%	-0.603% (active)	–
COC(=O)CNC(=O)[C@@H](OC)[C@@H]1Cc2cc3cc(OC4CC(OC5CC(O)C(O)C(C)O5)C(O)C(C)O4)c(C)c(O)c3c(O)c2C(=O)[C@H]1OC1CC(OC2CC(OC3CC(C)(O)C(O)C(C)O3)C(O)C(C)O2)C(O)C(C)O1 (stereo partly specified)	20.2%	13.7%	10.9%	21%	-1.39% (active)	43.5%	-74.3% (active)	18%	-2.56% (active)	11.1%	2.86% (active)	12.4%	16.4%	2.95% (active)	24.3%	32%	3.71% (active)	-6.65% (active)	88.2%	–
O=C(CNc1nnc(-c2ccc(Cl)cc2)o1)Nc1ccc(-c2nc3ccccc3s2)cc1	104%	94.5%	73.3%	91.7%	112%	100%	82%	53.3%	33.2%	71.8%	95.4%	103%	116%	103%	117%	94.1%	97.7%	96.9%	98.9%	–
O=C1OCC2=C1C(c1cccc(F)c1)c1cc3c(cc1N2CCO)OCCO3 (stereo unspecified)	37.5%	31%	42.1%	57.7%	23.9%	31.8%	13.4%	7.52% (active)	7.49% (active)	12.3%	22.1%	24.4%	30.8%	45%	27.1%	26.3%	-13.9% (active)	31.4%	6.36% (active)	–
Brc1ccc([I+]c2ccc(Br)cc2)cc1	19.3%	-26.9% (active)	51.2%	-18% (active)	39%	51.2%	71.6%	20.3%	19.9%	3.44% (active)	7.72% (active)	11.6%	61%	22.3%	43.6%	26.2%	61.6%	69.7%	98.9%	–
CCOc1ccc(N=C(C)Nc2ccc(OCC)cc2)cc1	109%	102%	82.3%	108%	99.5%	122%	100%	88%	93.8%	84.5%	116%	106%	104%	104%	121%	106%	133%	106%	101%	–
COc1cc2c(cc1OCCCCCCN1CCN(c3ncnc4ccccc34)CC1)N=CC1CCCN1C2=O (stereo unspecified)	-8.7% (active)	-10.4% (active)	–	1.29% (active)	0.483% (active)	-19.6% (active)	–	-32.8% (active)	-32.1% (active)	-29.6% (active)	-47.4% (active)	-12.1% (active)	10.2%	-14.4% (active)	20.7%	1.08% (active)	-6.78% (active)	–	6.93% (active)	3.62% (active)
Cc1ccc(-[n+]2c3cc(N)c(C)cc3nc3cc(C)c(Nc4ccccc4)cc32)cc1	-22.6% (active)	-70.6% (active)	-86.8% (active)	-18.4% (active)	-92% (active)	-42.2% (active)	-84.5% (active)	1.93% (active)	-2.02% (active)	-39.1% (active)	-36.5% (active)	-6.17% (active)	-61.3% (active)	-38.7% (active)	-90.4% (active)	-59.5% (active)	-97.4% (active)	18.8%	-21.8% (active)	–
CCCCn1c(C)nc2ccc(Nc3nc(N4CCN(C)CC4)nc4nc[nH]c34)cc21	96.9%	87.3%	83.7%	104%	106%	99.8%	71.7%	90.5%	87.1%	84%	88.2%	91.8%	95.6%	97.8%	104%	94.1%	99.2%	86.8%	104%	–
COc1cc2c(cc1O)c(=O)n(CCN(C)C)c1c3cc4c(cc3ncc21)OCO4	9.22% (active)	-5.86% (active)	-46.8% (active)	-45.5% (active)	-61.8% (active)	-10.2% (active)	-59.8% (active)	-11.3% (active)	-15.9% (active)	4.06% (active)	-30.3% (active)	-9.58% (active)	-1.62% (active)	-1.86% (active)	3.14% (active)	0.0353% (active)	-39.9% (active)	11.4%	-12.6% (active)	–
COC[C@@H](C)n1c(C2CCOCC2)nc2c1C1C=C(OC)C(c3c(C)noc3C)=CC1N=C2 (stereo partly specified)	56.9%	64.9%	13.2%	6.38% (active)	41.2%	41%	18.6%	50.8%	59%	31.1%	10.4%	57.1%	70.3%	42.8%	39.6%	39.4%	28.9%	35%	43.4%	–
Clc1ccc(/C=C/c2cc(N3CCOCC3)c3cc(Cl)c(Cl)cc3n2)cc1	–	20.1%	12.5%	92.8%	94.3%	78.6%	67.7%	4.25% (active)	1.45% (active)	59.4%	-40.9% (active)	100%	105%	101%	105%	94.3%	–	102%	90.2%	104%
O=S1(=O)OC(c2cc(Cl)c(O)c(Br)c2)(c2cc(Cl)c(O)c(Br)c2)c2ccccc21	110%	90.6%	76.5%	93%	103%	107%	86.5%	93.6%	92.4%	92.4%	102%	89.8%	100%	101%	109%	95.6%	115%	94.1%	102%	–
